Active and inactive are the calls of the source. The calls were made as follows: active = hit-call score of the fitted dose curve at least 0.9, where 1 is the maximum; inactive = score below 0.9.
Tests used:
[1] = biological target: CCAAT/enhancer-binding protein beta (Homo sapiens) (UniProt P17676); assay: ATG_C_EBP_CIS: Attagene CIS-FACTORIAL HepG2 Assay for human CCAAT/Enhancer Binding Protein (C/EBP) beta (AID 2282927); conditions: HepG2 Attagene cis-factorial transcription factor reporter; actives raise or lower the signal
Summary of the method: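 RT-PCR/capillary electrophoresis fluorescence of reporter mRNA, 24 h post-dose, in HepG2 cells carrying transfected cis-promoter reporter units. Bidirectional curve fitting against DMSO baseline captures gain or loss of signal.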

[2] = ATG_CMV_CIS: Attagene CIS-FACTORIAL HepG2 Assay for human CMV (Internal Marker) (AID 2282928); conditions: HepG2 CMV promoter reporter, transcription factor profiling; actives raise or lower the signal;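 also: endpoint acts as a background internal control marker rather than a target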
Summary of the method: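 24 h chemical treatment, HepG2 with transient multi-reporter transfection; RNA → oligo(dT) RT → PCR → 6-FAM extension → HpaI digest → CE fluorescence. Bidirectional fit, DMSO negative control.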

[3] = ATG_DR4_LXR_CIS: Attagene CIS-FACTORIAL HepG2 Assay for human Liver X Receptor (LXR), DR4 submotif (AID 2282929); conditions: HepG2 Attagene DR4 cis-reporter, mRNA transcription; actives raise or lower the signal
Summary of the method: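 Transiently transfected HepG2 liver cells; cis-regulated reporters; 24 h dosing. RT-PCR plus CE read-out of reporter mRNA. DMSO baseline, bidirectional curve fitting.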

[4] = ATG_AP_1_CIS: Attagene CIS-FACTORIAL HepG2 Assay for human Activator Protein 1 (AP-1) (AID 2282931); conditions: HepG2 Attagene cis-factorial AP-1 reporter mRNA; actives raise or lower the signal
Summary of the method: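 We transfected HepG2 cells transiently with a set of cis-regulated reporter transcription units, dosed them for 24 h, and quantified reporter mRNA via RT-PCR and capillary electrophoresis, scoring gain or loss of signal relative to DMSO.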

[5] = ATG_AP_2_CIS: Attagene CIS-FACTORIAL HepG2 Assay for human Activator Protein 2 (AP-2) (AID 2282932); conditions: HepG2 AP-2 cis-reporter, Attagene transcription factor profiling; actives raise or lower the signal
Summary of the method: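 Cells (HepG2) transfected with promoter-driven reporter constructs, treated 24 h. Total RNA reverse-transcribed, reporter cDNA PCR-amplified, FAM-labelled by primer extension, digested, resolved by capillary electrophoresis. Activity fitted both directions versus DMSO.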

[6] = ATG_BRE_CIS: Attagene CIS-FACTORIAL HepG2 Assay for human Bone Morphogenetic Protein (BMP) Response Element (BRE) (AID 2282933); conditions: HepG2 BMP response element reporter, Attagene transcription factor profiling; actives raise or lower the signal
Summary of the method: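 Transient MRTU transfection of human HepG2 liver cells; 24 h compound treatment; total RNA isolated, reverse-transcribed, PCR-amplified, 6-FAM labelled, HpaI-cut, capillary electrophoresis. DMSO = negative control/baseline, bidirectional fit.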

[7] = biological target: Retinoic acid receptor alpha (Homo sapiens) (UniProt P10276); assay: ATG_DR5_RAR_CIS: Attagene CIS-FACTORIAL HepG2 Assay for human Retinoic Acid Receptor Alpha (RARE), DR5 submotif (AID 2282934); conditions: HepG2 Attagene cis-factorial RARE DR5 reporter, mRNA; actives raise or lower the signal
Summary of the method: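 HepG2 cells transiently transfected with multiplexed reporter units under cis (DR5 RARE) promoters, so endogenous transcription factor activity is measured. After 24 h compound exposure, reporter mRNA is quantified by RT-PCR with fluorescent labelling and capillary electrophoresis; bidirectional fitting versus DMSO.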

[8] = biological target: Transcription factor E2F1 (Homo sapiens) (UniProt Q01094); assay: ATG_E2F_CIS: Attagene CIS-FACTORIAL HepG2 Assay for human E2F Transcription Factor 1 (AID 2282935); conditions: HepG2 Attagene cis-reporter, E2F reporter RNA transcripts; actives raise or lower the signal
Summary of the method: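 First, HepG2 cells were transfected with reporter transcription units. Next, they were dosed for 24 h. Then RNA was isolated, converted to cDNA, PCR-amplified, FAM-labeled, HpaI-digested and analyzed by capillary electrophoresis.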

[9] = ATG_E_Box_CIS: Attagene CIS-FACTORIAL HepG2 Assay for human Enhancer Box (E-box) (AID 2282936); conditions: HepG2 E-box cis-reporter transcription, actives raise or lower the signal
Summary of the method: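 Endogenous transcription factor activity was sensed in human HepG2 liver cells through transfected cis-promoter reporter units. After 24 h of dosing, total RNA was reverse-transcribed and reporter cDNA resolved by capillary electrophoresis.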

[10] = ATG_M_61_CIS: Attagene CIS-FACTORIAL HepG2 Assay for M61 Transcription Factor (Internal Marker) (AID 2282937); conditions: HepG2 Attagene CIS-FACTORIAL M61 internal marker reporter; actives raise or lower the signal
Summary of the method: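 Multiplexed reporter mRNA assay, HepG2 human hepatoma cells, 24 h treatment. Signal: FAM-labelled, HpaI-digested RT-PCR fragments by CE. Fit: bidirectional, baseline DMSO.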

[11] = ATG_EGR_CIS: Attagene CIS-FACTORIAL HepG2 Assay for human Early Growth Response 1 (EGR1) (AID 2282938); conditions: HepG2 Attagene CIS-FACTORIAL EGR reporter mRNA; actives raise or lower the signal
Summary of the method: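 Multiplexed cis-reporter system in human hepatoma HepG2 cells, transiently transfected. Cells are dosed for 24 h; reporter transcripts are amplified, fluorescently tagged and sized by capillary electrophoresis, with DMSO as negative control.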

[12] = ATG_M_19_CIS: Attagene CIS-FACTORIAL HepG2 Assay for M19 Transcription Factor (Internal Marker) (AID 2282939); conditions: HepG2 Attagene CIS-FACTORIAL M19 internal marker reporter; actives raise or lower the signal
Summary of the method: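 Transfect HepG2 with MRTU reporter library → dose chemical, 24 h → isolate total RNA, reverse-transcribe with oligo(dT) → PCR, 6-FAM label, HpaI cut (2 h, 37 C) → capillary electrophoresis. Bidirectional fit vs DMSO.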

[13] = ATG_ERE_CIS: Attagene CIS-FACTORIAL HepG2 Assay for Estrogen Response Element (ERE) (AID 2282940); conditions: HepG2 ERE cis-reporter, Attagene RNA transcript; actives raise or lower the signal
Summary of the method: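 Transient MRTU transfection of human HepG2; cis-element promoters; 24 h dosing; total RNA → RT (oligo dT) → PCR → 6-FAM primer extension → HpaI digest → CE fluorescence. Bidirectional fit, DMSO baseline.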

[14] = ATG_Ets_CIS: Attagene CIS-FACTORIAL HepG2 Assay for human Erythroblast Transformation Specific (ETS) (AID 2282941); conditions: HepG2 ETS cis-reporter transcription, actives raise or lower the signal
Summary of the method: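 Cis-regulated reporter mRNA induction in HepG2 (transient transfection), 24 h exposure, RT-PCR plus capillary electrophoresis detection; DMSO serves as negative control and baseline.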

[15] = ATG_FoxO_CIS: Attagene CIS-FACTORIAL HepG2 Assay for human Forkhead box O (FoxO) (AID 2282943); conditions: HepG2 Attagene cis-reporter, FoxO element, mRNA; actives raise or lower the signal
Summary of the method: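 HepG2 cells transiently transfected with cis-promoter-driven multiple reporter transcription units; 24 h after chemical dosing, reporter mRNA quantified by RT-PCR, fluorescent primer extension, HpaI digestion and capillary electrophoresis. Bidirectional fitting versus DMSO baseline.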

[16] = ATG_GATA_CIS: Attagene CIS-FACTORIAL HepG2 Assay for human GATA Binding Protein (AID 2282944); conditions: HepG2 GATA cis-element reporter, Attagene multiplex mRNA; actives raise or lower the signal
Summary of the method: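 Transient MRTU transfection, HepG2, 24 h compound exposure. Total RNA → oligo(dT) RT → PCR → 6-FAM primer extension → HpaI cut → CE. Bidirectional fit vs DMSO.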

[17] = ATG_GLI_CIS: Attagene CIS-FACTORIAL HepG2 Assay for human Zinc Finger Protein GLI1 (AID 2282945); conditions: HepG2, Attagene cis-factorial reporter mRNA, GLI element; actives raise or lower the signal
Summary of the method: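 HepG2 cells transiently transfected with cis-promoter multiplexed reporter units report endogenous transcription factor activity. After 24 h chemical exposure, reporter mRNA was quantified by RT-PCR, 6-FAM labelling, HpaI digestion and capillary electrophoresis, with bidirectional fitting against DMSO.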

[18] = biological target: Aryl hydrocarbon receptor (Homo sapiens) (UniProt P35869); assay: ATG_Ahr_CIS: Attagene CIS-FACTORIAL HepG2 Assay for human Aryl Hydrocarbon Receptor (Ahr) (AID 2282930); conditions: HepG2 AhR cis-factorial reporter transcription; actives raise or lower the signal
Summary of the method: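 HepG2 cells transiently transfected with cis-element-driven multiplexed reporter transcription units; endogenous transcription factor activity measured as reporter mRNA 24 h after dosing. RT-PCR, 6-FAM labelling, HpaI digestion, capillary electrophoresis; bidirectional fitting versus DMSO baseline.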

[19] = biological target: Hepatocyte nuclear factor 3-beta (Homo sapiens) (UniProt Q9Y261); assay: ATG_FoxA2_CIS: Attagene CIS-FACTORIAL HepG2 Assay for human Forkhead box A2 (FOXA2) (AID 2282942); conditions: HepG2 cis-reporter transcription factor activity, 24 h; actives raise or lower the signal
Summary of the method: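 Multiplexed cis-element reporter assay in transiently transfected HepG2. Twenty-four hours post-dosing, RNA was reverse-transcribed, amplified, FAM-labelled, HpaI-digested and separated by CE. Activity gain or loss relative to DMSO.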

Measured: AC50

Sequence of Aryl hydrocarbon receptor (Homo sapiens) (P35869 whole entry, looked up): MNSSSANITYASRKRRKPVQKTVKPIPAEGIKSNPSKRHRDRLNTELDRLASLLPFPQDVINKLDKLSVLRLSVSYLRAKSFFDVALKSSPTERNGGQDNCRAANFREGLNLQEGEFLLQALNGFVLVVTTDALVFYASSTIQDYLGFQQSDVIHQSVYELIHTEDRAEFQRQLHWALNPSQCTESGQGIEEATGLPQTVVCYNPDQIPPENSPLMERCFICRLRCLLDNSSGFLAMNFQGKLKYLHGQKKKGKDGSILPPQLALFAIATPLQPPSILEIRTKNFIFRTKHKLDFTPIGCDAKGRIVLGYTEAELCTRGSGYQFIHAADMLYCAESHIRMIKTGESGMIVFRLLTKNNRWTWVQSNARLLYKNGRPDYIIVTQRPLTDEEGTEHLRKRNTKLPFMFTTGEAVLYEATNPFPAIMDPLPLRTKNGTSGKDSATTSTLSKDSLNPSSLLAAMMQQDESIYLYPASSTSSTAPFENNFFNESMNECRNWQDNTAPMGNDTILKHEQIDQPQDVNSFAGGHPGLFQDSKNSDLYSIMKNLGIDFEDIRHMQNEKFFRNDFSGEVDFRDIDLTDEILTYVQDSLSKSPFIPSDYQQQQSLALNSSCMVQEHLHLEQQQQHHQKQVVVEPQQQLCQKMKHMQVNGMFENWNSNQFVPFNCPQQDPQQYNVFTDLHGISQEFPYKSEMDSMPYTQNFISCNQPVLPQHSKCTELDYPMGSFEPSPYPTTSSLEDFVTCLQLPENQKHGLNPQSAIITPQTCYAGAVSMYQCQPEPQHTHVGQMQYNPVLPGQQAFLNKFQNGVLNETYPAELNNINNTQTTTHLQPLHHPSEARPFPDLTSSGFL
Sequence of Transcription factor E2F1 (Homo sapiens) (Q01094 whole entry, looked up): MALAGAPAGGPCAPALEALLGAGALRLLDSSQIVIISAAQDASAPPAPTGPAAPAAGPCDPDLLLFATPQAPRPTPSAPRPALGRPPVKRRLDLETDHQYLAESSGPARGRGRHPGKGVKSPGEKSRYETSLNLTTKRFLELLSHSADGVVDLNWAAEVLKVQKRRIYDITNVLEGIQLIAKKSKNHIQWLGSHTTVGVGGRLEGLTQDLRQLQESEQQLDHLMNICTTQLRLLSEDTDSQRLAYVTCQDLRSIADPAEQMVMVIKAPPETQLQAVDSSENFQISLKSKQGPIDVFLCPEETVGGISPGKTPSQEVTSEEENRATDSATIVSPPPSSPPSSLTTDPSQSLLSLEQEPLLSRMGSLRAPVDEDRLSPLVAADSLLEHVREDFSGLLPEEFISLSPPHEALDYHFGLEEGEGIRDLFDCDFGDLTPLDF
Sequence of Hepatocyte nuclear factor 3-beta (Homo sapiens) (Q9Y261 whole entry, looked up): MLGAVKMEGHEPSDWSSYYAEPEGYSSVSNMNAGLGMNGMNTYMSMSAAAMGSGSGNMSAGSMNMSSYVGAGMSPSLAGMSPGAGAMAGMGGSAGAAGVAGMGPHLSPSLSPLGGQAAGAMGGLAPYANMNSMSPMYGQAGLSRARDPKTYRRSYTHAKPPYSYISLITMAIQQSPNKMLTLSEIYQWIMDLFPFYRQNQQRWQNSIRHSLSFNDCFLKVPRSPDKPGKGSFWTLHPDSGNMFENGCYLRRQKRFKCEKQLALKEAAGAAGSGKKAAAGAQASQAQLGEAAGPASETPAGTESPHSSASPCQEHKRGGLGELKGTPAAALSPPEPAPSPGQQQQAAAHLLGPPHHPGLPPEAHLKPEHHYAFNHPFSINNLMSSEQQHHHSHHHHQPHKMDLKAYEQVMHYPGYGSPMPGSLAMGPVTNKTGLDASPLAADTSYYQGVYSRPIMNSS
Sequence of Retinoic acid receptor alpha (Homo sapiens) (P10276 whole entry, looked up): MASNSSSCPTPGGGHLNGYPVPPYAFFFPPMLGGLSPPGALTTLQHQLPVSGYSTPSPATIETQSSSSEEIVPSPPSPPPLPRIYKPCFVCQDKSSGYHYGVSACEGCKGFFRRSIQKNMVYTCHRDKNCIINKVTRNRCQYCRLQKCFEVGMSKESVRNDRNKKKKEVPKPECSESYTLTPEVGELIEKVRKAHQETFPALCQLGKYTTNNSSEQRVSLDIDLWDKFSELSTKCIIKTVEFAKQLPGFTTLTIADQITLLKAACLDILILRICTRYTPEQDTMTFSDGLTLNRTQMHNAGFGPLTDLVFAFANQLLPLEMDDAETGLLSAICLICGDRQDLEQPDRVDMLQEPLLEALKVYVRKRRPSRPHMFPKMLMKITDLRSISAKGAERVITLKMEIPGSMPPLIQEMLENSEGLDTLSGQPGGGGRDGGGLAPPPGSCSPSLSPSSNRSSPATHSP
Sequence of CCAAT/enhancer-binding protein beta (Homo sapiens) (P17676 whole entry, looked up): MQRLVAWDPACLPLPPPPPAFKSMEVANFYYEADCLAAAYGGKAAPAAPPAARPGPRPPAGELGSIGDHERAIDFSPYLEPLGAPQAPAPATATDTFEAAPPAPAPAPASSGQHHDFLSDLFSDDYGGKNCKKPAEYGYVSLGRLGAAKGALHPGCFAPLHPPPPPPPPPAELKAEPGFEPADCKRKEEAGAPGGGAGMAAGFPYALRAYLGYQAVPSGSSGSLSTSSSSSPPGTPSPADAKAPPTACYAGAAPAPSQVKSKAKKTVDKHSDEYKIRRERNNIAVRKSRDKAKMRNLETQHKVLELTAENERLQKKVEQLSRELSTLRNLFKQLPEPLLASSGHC

N[C@H]1C(O)O[C@H](CO)[C@H](O)[C@@H]1O (stereo partly drawn)
active: [13] 39.9 µM
inactive: [1] | [2] | [3] | [4] | [5] | [6] | [7] | [8] | [9] | [10] | [11] | [12] | [14] | [15] | [16] | [17]

CN(C)c1ccc(N=Nc2ccccc2C(=O)O)cc1
active: [2] 137 µM | [3] 29.7 µM | [4] 37.7 µM | [9] 15.6 µM | [11] 47.4 µM | [15] 66.9 µM
inactive: [1] | [18] | [6] | [7] | [8] | [10] | [12] | [13] | [14] | [19] | [16] | [17]

CC=CC(=O)N(CC)c1ccccc1C
inactive: [1] | [2] | [3] | [18] | [4] | [5] | [6] | [7] | [9] | [10] | [11] | [12] | [13] | [14] | [19] | [15] | [16] | [17]

O=c1cc[nH]c(=S)[nH]1
inactive: [1] | [2] | [3] | [18] | [4] | [5] | [6] | [7] | [8] | [9] | [10] | [11] | [12] | [13] | [14] | [19] | [15] | [16] | [17]

NC(=O)OCC(COC(N)=O)c1ccccc1
inactive: [1] | [2] | [3] | [4] | [5] | [6] | [7] | [8] | [9] | [10] | [11] | [12] | [13] | [14] | [19] | [15] | [16] | [17]

COC(=O)c1ccccc1OC
inactive: [1] | [2] | [3] | [18] | [4] | [5] | [6] | [7] | [9] | [10] | [11] | [12] | [13] | [14] | [19] | [15] | [16] | [17]

CC(C)C(=O)C(C)C
inactive: [1] | [2] | [3] | [18] | [5] | [6] | [7] | [8] | [9] | [12] | [13] | [14] | [16] | [17]
active: [4] 66.5 µM | [11] 59.4 µM | [15] 65.6 µM

OC1CCCCCCCCCCC1
active: [2] 75.4 µM | [3] 40.5 µM | [13] 26.4 µM
inactive: [18] | [4] | [5] | [6] | [7] | [8] | [9] | [10] | [11] | [12] | [14] | [19] | [15] | [16] | [17]

Reference: PubChem BioAssay (EPA / NIEHS)
